Measured values published in PubChem BioAssay AID1159580 (chemical genetic matrix, 2015).
In all, about 5,500 compounds went through this assay and about 2,000 (36%) were called active. About 18% were inconclusive and are not listed. Rule as the data show it: active = normalized growth mostly below about 0.91 (no sharp cut-off); inconclusive = no clear call, values can overlap the other calls; inactive = mostly above about 0.92. The list shows a part of the results.

Experiment: chemical genetic growth profiling, strain panel (AID 1159580);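 also: tested at 20 µM; growth read once vehicle control cultures reached saturation at 30 °C; 1 = growth at the plate median or of vehicle wells; lower values mean less growth of the strain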
Conditions: S. cerevisiae deletion strains, growth OD

Measured: normalized growth

NCCc1c[nH]c2ccc(O)cc12
inactive: locus YAL013W, strain DEP1, hits give low values 1.02 | locus YAL040C, strain CLN3, hits give low values 0.969 | locus YCL061C, strain MRC1 (second series), hits give low values 1.01 | locus YDR363W, strain ESC2, hits give low values 1.01 | locus YER002W, strain NOP16, hits give low values 1.01 | locus YHR030C, strain SLT2, hits give low values 1.02 | locus YHR079C, strain IRE1, hits give low values 1.02 | locus YJL095W, strain BCK1, hits give low values 1.01 | locus YJR066W, strain TOR1, hits give low values 0.942 | locus YLR113W, strain HOG1, hits give low values 0.991 | locus YMR307W, strain GAS1, hits give low values 1.03 | locus YNL175C, strain NOP13, hits give low values 1.01 | locus YNL183C, strain NPR1, hits give low values 0.949 | locus YNL197C, strain WHI3, hits give low values 1 | locus YNL224C, strain SQS1, hits give low values 1.01 | locus YOR083W, strain WHI5 (second series), hits give low values 1.04 | locus YOR231W, strain MKK1, hits give low values 1.02 | locus YPL256C, strain CLN2, hits give low values 1.01
